Measurements published in PubChem BioAssay (NCI).
This is part of a sample that, as a whole, favours compounds with a hit. Of some 83,000 tested, about 20% had one in any assay.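 Results are percent growth after 48 hours of single-concentration exposure. 100 means growth as in untreated cells, lower positive values show inhibition; negative values down to -100 show cell death.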 Calls of active or inactive are those of the source. The calls were made as follows: active = growth percent below 10; inactive = the rest.

Tested on: HL-60(TB) leukemia
Assay: NCI-60 one-dose screen, 48 h (100 = growth as untreated, 0 = no growth, -100 = all killed)
Details: 10 µM unless noted

Row | SMILES | growth
1 | COC(=O)c1c2c(c(C)[n+]([O-])c1C)C(=O)C(NCCN1CCOCC1)=CC2=O | 52.4% (inactive)
2 | S=CN1CCCCC1 | 102% (inactive)
3 | CC(C)(C)n1nc(C2CC2)c(Br)c1NC(=O)c1ccccc1F | 104% (inactive)
4 | COc1ccc(C(=O)N/N=C/c2cc(C(F)(F)F)ccc2Cl)cc1 | 100% (inactive)
5 | C=C1CCC2C(C)(COC(=O)CC)C(OC(=O)CC)CCC2(C)C1C/C=C1/C(=O)OCC1OC(=O)CC (stereo not given) | -43.8% (active)
6 | CCc1ccc(CNCC(O)c2ccccc2)cc1 (stereo not given) | 95.7% (inactive)
7 | CCCCCC(C)(O)C(C(=O)O)c1ccccc1 (stereo not given) | 110% (inactive)
8 | COc1cc(CNc2oc(-c3ccccc3)c(-c3ccccc3)c2C#N)cc(CN2CCN(C)CC2)c1O | 75.7% (inactive)
9 | CC[C@H]1OC(=O)[C@H](C)[C@@H](O[C@H]2C[C@@](C)(OC)[C@@H](O)[C@H](C)O2)[C@H](C)[C@@H](O[C@@H]2O[C@H](C)C[C@H](N(C)C)[C@H]2O)[C@](C)(OC)C/C(C)=C2/O[C@@]1(C)C=C2C | 41.4% (inactive)
10 | Cn1cc(-c2csc(-c3cn(CCN)c4ccc(Br)cc34)n2)c2cccnc21 | 41% (inactive)
11 | COc1c(NC[C@H]2OC(O)[C@H](O)[C@@H](O)[C@@H]2O)c(=O)c1=O (stereo not given in full) | 114% (inactive)
12 | COc1cc2nc(-c3ccc(C(F)(F)F)cc3)cc(OCCCN3CCOCC3)c2cc1OC | 32.5% (inactive)
13 | Cn1c(NCCc2ccc(O)c(O)c2)nc2c1c(=O)n(Cc1ccc(Cl)c(Cl)c1)c(=O)n2C | 14.8% (inactive)
14 | CCC(C)CC(CC)NCCN1CCN(C(CC)CC(C)CC)C1=S (stereo not given) | 39.8% (inactive)
15 | COc1ccc2c(CCCCC(c3ccccc3)c3ccccc3)c3[n+](cc2c1OC)CCc1cc2c(cc1-3)OCO2 | -35.5% (active)
16 | Nc1cc(C(=O)O)cc(C(=O)O)c1 | 90.2% (inactive)
17 | CCOC(=O)C1OC1c1ccccc1 (stereo not given) | 97% (inactive)
18 | CC[C@]1(O)C[C@H]2CN(CCc3c([nH]c4ccccc34)C(C(=O)OC)(c3cc4c(cc3OC)N(C)[C@H]3[C@@](O)(C(=O)OC)[C@H](OC(C)=O)[C@]5(CC)[C@@H]6C[C@@H]6CN6CC[C@]43[C@@H]65)C2)C1 (stereo not given in full) | -30.9% (active)
19 | NC1CCC(Nc2nc(NCc3ccc(-c4ccccc4O)nc3)c3ncn(C4CCCC4)c3n2)CC1 (stereo not given) | -41.8% (active)
20 | C/C(=N/NC(N)=S)C(=O)O | 85.3% (inactive)

Row | SMILES | growth
21 | C[n+]1cccc(CC(=O)NO)c1 | 94.7% (inactive)
22 | O=C(Nc1ccc(CO)cc1)c1ccccc1Nc1ccnc(C(F)(F)F)c1 | 98.3% (inactive)
23 | CCOc1cc(-c2ccc[nH]2)[nH]c1/C=C1\N=C(C)C(C(=O)OC)=C1C | -42.7% (active)
24 | CC(=O)Oc1ccc(Cl)cc1CN(C(C)=O)C1CCCCC1 | 92.8% (inactive)
25 | C=C1C(=O)O[C@H]2[C@H]1CC/C(COC(=O)NCc1ccc(Cn3c(=O)sn(-c4ccc(Cl)cc4)c3=O)cc1)=C\CC[C@@]1(C)O[C@@H]21 | -11.4% (active)
26 | CCCC(O)Cn1ncc(C(=O)OCC)c1NC(=O)NCc1cccc(F)c1 (stereo not given) | 59.2% (inactive)
27 | CC(C)c1ccc(/C=N/Nc2nc3ccccc3s2)cc1 | 98% (inactive)
28 | CC(C)n1c2ccc(Br)cc2c2c3c(c4c5ccccc5ccc4c21)C(=O)NC3=O | 100% (inactive)
29 | Cc1cc(=O)oc2cc(Oc3nc(Br)cn4c(Br)cnc34)ccc12 | 30.8% (inactive)
30 | COc1cc2c(cc1OC)C(Sc1ccc(SC)cc1)c1c(nc(N)c(C#N)c1N)O2 (stereo not given) | -52.9% (active)
31 | C(/C=C/c1ccccc1)=Nc1ccc(CCc2ccc(N=C/C=C/c3ccccc3)cc2)cc1 | 42.9% (inactive)
32 | O=C1OC(Oc2ccc(Br)cc2)(c2ccccc2)c2ccccc21 (stereo not given) | 120% (inactive)
33 | Clc1cccc(Nc2ncnc3ccc(-c4cncc(-n5cnnn5)c4)cc23)c1 | 86.6% (inactive)
34 | COc1cnc2c(c1)C(=O)c1c-2n(CCCN2CCOCC2)c(=O)c2cc(F)ccc12 | -10.2% (active)
35 | CC(=O)c1nn(-c2ccccc2)/c(=N\N=C\c2coc3ccc(F)cc3c2=O)s1 | 105% (inactive)
36 | Nc1cc(Cl)c(S(N)(=O)=O)cc1S(N)(=O)=O | 104% (inactive)
37 | O=C(CCc1nc2sc3c(c2c(=O)[nH]1)CCC3)NCc1cn(-c2ccccc2)nc1-c1ccccc1 | 98.7% (inactive)
38 | FC(F)(F)c1ccc(-c2cnc(Cl)nc2NC2CCCCCC2)cc1 | -6.33% (active)
39 | NC(N)=Nc1nc2ccccc2n2c1nc1ccccc12 | 37.7% (inactive)
40 | Cc1ccc(O)c(C(=O)O)c1 | 99.5% (inactive)
